Source: PubChem BioAssay
Only a sample is shown.
aSyn UTR act: Activators working through SNCA 5'UTR binding (MLPCN); alpha-synuclein 5'UTR reporter, activators screen; activity score, % (tested at 7.5 µM), hits read low; actives 7.1% (n = 300,000); AID 1814; in the data active = activity score below about -60%
Numbers without * were called inactive.

SMILES	aSyn UTR act
CCOc1ccc2nc(NC(=O)C34CC5CC(CC(NC(C)=O)(C5)C3)C4)sc2c1	-132*
CCCCOC(=O)Nc1ccc(N2CCCCC2)cc1	-158*
C[C@H]1C=CC(=O)O[C@H]1c1ccccc1	-142*
COc1ccc(C)c2sc(N(CCCN(C)C)C(=O)c3ccc4c(c3)OCCO4)nc12	-97*
CC(C)N1C(=O)/C(=C/c2nc3ccccc3c(=O)n2-c2ccccc2)c2ccccc21	-66*
CCOC(=O)c1cnc2c(-c3ccccc3)cnn2c1C	-112*
COc1cc(CNc2ccc(C)c(C)c2)cc(OC)c1OC	-166*
Cc1ccc(C=Nc2ccc(N(C)C)cc2)o1	-139*
Cc1cc2sc3nc(=O)n(-c4ccccc4)c(=O)n3c2cc1C	-160*
O=c1oc2ccccc2cc1-c1ccc(O)cc1	-101*
Cc1nc2cc(C(=O)O)ccc2s1	-177*
COc1cc2[nH]c(-c3ccc(C)cc3)cc(=O)c2cc1OC	-75*
O=[N+]([O-])c1ccc(C23CC4CC(CC(O)(C4)C2)C3)cc1	-87*
COc1ccccc1C1CCN(c2ccc([N+](=O)[O-])c(OC)c2)CC1	-75*
Cn1c(SCc2ccc(F)cc2)nnc1-c1cccs1	-108*
O=C(NCCc1c[nH]c2ccccc12)c1cnc2sccn2c1=O	-152*
Cc1cnc(C(=O)Nc2ccc(N3CCOCC3)cc2)cn1	-73*
CC(C)(C)S(=O)(=O)c1cnc2c(-c3ccc(Cl)cc3)cnn2c1N	-78*
CCOC(=O)/C(C#N)=C/N=c1ccc(C)cn1C	-88*
COc1cc2ccccc2cc1C(=O)Nc1nccs1	-256*
c1ccc(CSCc2cn3ccccc3n2)cc1	-135*
Nc1ccc(O)c2c(=O)cc(-c3ccccc3Cl)oc12	-100*
Cc1ccc(C(=O)Nc2sc(C)c(-c3ccccc3)c2C(N)=O)cc1[N+](=O)[O-]	-81*
CCc1ccc(NC(=O)Nc2cccc(OC)c2)cc1	-199*
O=C(Nc1nc(-c2ccc(F)cc2)cs1)C1CCCO1 (stereo not given)	-97*
SMILES	aSyn UTR act
Cc1cccc(OCC(=O)Nc2ccc3c(c2)nc2n3CCOC2)c1	-69*
O=C(c1ccc(-c2cccc(Cl)c2Cl)o1)N1CCOCC1	-133*
CCCOc1ncnc2c1sc1nc3c(cc12)COC(C)(C)C3	-112*
Cc1ccc(C(=O)c2cnc3cc4c(cc3c2S(=O)(=O)c2ccccc2)OCCO4)cc1	-133*
O=C(O)c1ccc(/C=N/Nc2ccc(C(F)(F)F)cn2)cc1	-172*
CC(=O)c1ccc(NCCC(=O)c2ccccc2)cc1	-82*
O=C(Nc1ccccc1O)c1ccc([N+](=O)[O-])cc1	-70*
O=C(CCN1C(=O)/C(=C/c2ccccc2Cl)SC1=S)N1CCCC1	-115*
NC(N)=N/N=C/c1ccc(OCc2ccccc2)c(OCc2ccccc2)c1	106
COc1ccc2c(c1)Cc1sc(NC(=O)c3ccco3)nc1-2	-265*
O=[N+]([O-])c1[nH]cnc1/C=C/c1ccccc1	-65*
FC(F)(F)c1ccc(NC(=S)NC2CCCCC2)cc1	-78*
O=C(NCCc1ccccc1)C1=COCCO1	-129*
CC(=O)c1cc2c(=O)c3cc(C)ccc3oc2nc1C	-184*
Clc1ccc(-n2ncc3c(N4CCCCCC4)ncnc32)cc1	78
Cc1ccc(-c2nc(NCCN3CCOCC3)c3ccccc3n2)cc1	-138*
COc1ccc(N(CC(=O)Nc2cc(Cl)ccc2C)S(=O)(=O)c2c(C)noc2C)cc1	78
Cc1cc(C)nc(NC(=O)Nc2ccc(F)cc2F)n1	-112*
Cc1cccc(-n2c(C)cc(C=C3C(=O)c4ccccc4C3=O)c2C)c1	-91*
Brc1ccc2nc(CSc3ncn[nH]3)cn2c1	-68*
COC(=O)c1sc(NC(=O)/C=C/c2ccc(C)o2)nc1C	-65*
C(=C\c1cc(/C=C/c2ccccc2)ncn1)/c1ccccc1	-145*
O=C1/C(=C\Nc2ccc(OC(F)(F)F)cc2)CCN1c1ncccn1	-201*
c1ccc(-c2noc(-c3ccc4ccccc4c3)n2)cc1	77
COc1ccc(/C(N)=N/OC(=O)c2ccco2)cc1	60
SMILES	aSyn UTR act
CN1CCN(CCOc2ccc(-c3ccccc3)cc2)CC1	-110*
Cc1ccc(/C=N\NC(=O)c2csnn2)cc1	-69*
CCC1CCCCN1S(=O)(=O)c1ccc(C(=O)Nc2nnc(-c3ccccc3Cl)o2)cc1 (stereo not given)	56
CC(Sc1nnc(NCc2ccccc2)s1)C(=O)Nc1ccc2c(c1)C(=O)c1ccccc1C2=O (stereo not given)	-165*
CNC(=O)/C(C#N)=C/c1ccc(-c2ccc(Cl)cc2)o1	-125*
CC(=O)Oc1cc(OC(C)=O)c2c(=O)c(-c3ccc4c(c3)OCCCO4)c(C)oc2c1	-88*
Oc1ccc(-c2[nH]ncc2-c2ccc(Cl)cc2)c(O)c1	-62*
Cc1ccc(N/C=C(/C#N)c2ccsc2)cc1C	-172*
Cc1nn(-c2ccccc2)cc1C(=S)Nc1ccccc1	-171*
C(=N\Nc1nncc2ccccc12)/c1ccccc1	-75*
Cc1ccccc1Oc1cc(NC(=O)Cn2cnc([N+](=O)[O-])c2)cc([N+](=O)[O-])c1	-91*
CC(=O)Nc1ccc2oc(-c3cc(F)c(F)cc3Cl)nc2c1	61
Cn1c(CN2CCCC2)nc2cc(NC(=O)c3ccco3)ccc21	-116*
CC(C)c1c(C(=O)N/N=C/c2ccc(OCc3ccc(F)cc3)cc2)nnn1-c1nonc1N	-72*
Nc1[nH]c(N=NC(=O)c2ccc(F)cc2)c2ccccc12	-147*
Cc1cc2ncn(CCOc3ccccc3)c2cc1C	-168*
O=C(Nc1ccc(Br)cn1)c1ccc2ccccc2c1	-83*
CCOc1ccc(NC(=O)c2cnc3scc(C)n3c2=O)cc1	-104*
O=C1C(Nc2ccccc2)=C(NS(=O)(=O)c2ccccc2)C(=O)c2ccccc21	-75*
COc1ccc(-c2csc(NC(=O)c3ccco3)n2)cc1	-241*
CC(=O)c1cccc(NC(=O)CSc2ccc(-c3ccc4c(c3)OCO4)nn2)c1	-87*
O=C(COC(=O)c1ccc2c(c1Cl)C(=O)c1ccccc1C2=O)NC1CC1	-66*
Cc1ccc(C(=O)Nc2ccc3c(c2)OCCO3)c(Cl)c1	80
Cc1cc2nc(N3CCN(C(=O)c4cccs4)CC3)sc2cc1C	-130*
Cc1ccccc1Nc1nc(N)nc(COC(=O)c2cccn2C)n1	-122*
SMILES	aSyn UTR act
Cc1cnc(C(=O)Nc2nnc(C3CC3)s2)cn1	-97*
COC(=O)Cc1c(C)c2ccc(OC(C)C)cc2oc1=O	-156*
C=CCOc1cccc(/C=C/c2nc3ccccc3c(=O)[nH]2)c1	-182*
Cc1csc(NC(=O)c2ccc(C)o2)n1	-161*
CC(C)CC(=O)Nc1ccc(-c2cn3cccnc3n2)cc1	-80*
COc1ccc(NC(=O)c2sccc2C)cn1	-115*
Cc1ccc(CC(=O)c2ccc(Cl)cc2)cc1	-83*
CN(c1ccccc1)c1nc(N)c([N+](=O)[O-])c(N2CCCC2)n1	-97*
CN(C)CCOc1nc(-c2ccccc2)nc2c1oc1ccccc12	-88*
O=C(c1ccco1)N1N=C(c2ccc3nccnc3c2)CC1c1ccccc1 (stereo not given)	-67*
COc1ccc(-n2c(/C=C3\C(=O)N(C)c4ccccc43)nc3ccccc3c2=O)cc1	-107*
COCCN(C(=O)c1ccccc1F)c1nnc(-c2ccc(OC)cc2)s1	-73*
O=[N+]([O-])c1ccccc1S(=O)(=O)c1ccccc1	-79*
O=C(CSc1nnc(-c2ccccc2Cl)o1)N1CCOCC1	-124*
